For experiment [1], the system named is PRMT1 (protein arginine N-methyltransferase 1). Put plainly: PRMT1 binders on small-molecule microarrays, primary screen, biochemical, small-molecule microarray, 635 nm fluorescence (AID 1088).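 Note: binding of Prmt1 protein to compounds spotted on small-molecule microarray slides.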 As to conditions: small-molecule microarray binding, higher = more signal.
Experiment [2] is described as follows: yeast growth modulation, basal conditions, primary screen, YJM789 clinical isolate, OD600, 24 h (AID 1089).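 Note: growth of clinical yeast isolate S. cerevisiae YJM 789 seeded 1000 cells per well; test concentration not given here.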 The following applies: S. cerevisiae YJM789 growth, higher = more signal, called active from +8 up or from −8 down.
Experiment [3] can be described thus: fission yeast growth modulation, primary screen, strain 972, OD600, 24 h, no modulator (AID 1090).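 Note: basal condition with compound alone and no growth modifier present; test concentration not given here.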 The following applies: S. pombe 972 growth, higher = more signal, called active from +8 up or from −8 down.
A short description of experiment [4]: S. cerevisiae growth modulation with rapamycin, primary screen, strain BY4716, OD600, 96 h (AID 1091). Note: test concentration not given here. As to conditions: higher = more signal, called active from +8 up or from −8 down.
The target in experiment [5] is Torsin-1A-interacting protein 2 (Homo sapiens) (UniProt Q8NFQ8). Put plainly: LULL1 binders on small-molecule microarray, primary screen, cell lysate, human LULL1 lysate, 635/667 nm fluorescence (AID 1092).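 Note: probe is lysate of COS7 cells overexpressing human LULL1; score merges per-feature 667 nm fluorescence with signal-to-noise.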 The following applies: hLULL1 lysate binding, 635 nm fluorescence, higher = more signal.
A short description of experiment [6]: E. coli growth modulation, two-sided OD650, primary screen, E. coli filamentation project, strain DRC41, 24 h (AID 1093).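 Note: MC1000 strain lacking acrAB efflux and sulA so SOS filamentation is blocked; test concentration not given here.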 The following applies: OD650, 24 h, higher = more signal, called active from +8 up or from −8 down.
Experiment [7] is described as follows: small-molecule microarray binders of probe aLefty2, primary screen, biochemical, biotinylated probe, 635/667 nm fluorescence (AID 1094).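 Note: score merges spot fluorescence near 667 nm with spot signal-to-noise ratio.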 The following applies: higher = more signal.
The test system of experiment [8] is Noggin (protein binding on small-molecule microarray). Put plainly: Noggin binders on small-molecule microarray, primary screen, biochemical, 635/667 nm fluorescence (AID 1095).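 Note: score merges 667 nm feature fluorescence with signal to noise over triplicate slides.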 The following applies: 635 nm fluorescence, higher = more signal.
The target of experiment [9] is Neurogenic locus notch homolog protein 3 (Homo sapiens) (UniProt Q9UM47). Put plainly: NOTCH3 binders on small-molecule microarray, primary screen, biochemical, 635/667 nm fluorescence (AID 1096). The following applies: NOTCH3 binding, 635 nm fluorescence, higher = more signal.
Experiment [10] in a line: small-molecule microarray binders of probe aEGFR, primary screen, biochemical, biotinylated probe, 635/667 nm fluorescence (AID 1097).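 Note: probe is a biotinylated anti-EGFR antibody binding compounds printed on slides; score combines fluorescence near 667 nm and signal to noise of each spot.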 As to conditions: higher = more signal.
In experiment [11] the test system is Plasmodium falciparum Sir2 (PF13_0152, Sir2A). Put plainly: pfSir2 binders on small-molecule microarrays, primary screen, biochemical, small-molecule microarray, 635 nm fluorescence (AID 1098).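 Note: score merges spot fluorescence intensity with its signal-to-noise ratio.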 The following applies: small-molecule microarray binding, fluorescence 635 nm; higher = more signal.
Experiment [12] is described as follows: small-molecule microarray binders of probe aDKK1, primary screen, biochemical, biotinylated probe, 635/667 nm fluorescence (AID 1099).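 Note: score merges 667nm spot fluorescence with signal to noise across triplicate slides; reference of the scale not given here.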 As to conditions: higher = more signal.
Experiment [13] is described as follows: small-molecule microarray binders of probe aCHRDL2, primary screen, biochemical, biotinylated probe, 635/667 nm fluorescence (AID 1100). As to conditions: higher = more signal.
The nature of experiment [14]: splicing luciferase reporter signal modulators, primary screen, spliceosome inhibition project, cell-based, HEK293, splice +/- reporter (AID 1101).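 Note: HEK293 cells carrying a splicing-competent luciferase reporter gene; test concentration not given here.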 As to conditions: luminescence, 24 h, higher = more signal, called active from +8 up or from −8 down. On the technique in general: Reporter assays use an easily measured gene product as a stand-in for the process of interest.

In experiment [15] the target is Fibroblast growth factor 10 (Homo sapiens) (UniProt O15520). Put plainly: FGF10 binders on small-molecule microarrays, primary screen, biochemical, small-molecule microarray, 635 nm fluorescence (AID 1102). The following applies: FGF10 binding, fluorescence 635 nm, higher = more signal.
In experiment [16] the test system is glycogen synthase kinase-3 (GSK3A per assay name; protocol says GSK3B). Put plainly: GSK3 binders on small-molecule microarrays, primary screen, biochemical, small-molecule microarray, 635 nm fluorescence, GSK3A (AID 1103). Note: the record names both GSK3A and GSK3B. The following applies: small-molecule microarray binding, fluorescence 635 nm; higher = more signal.
For experiment [17], the target named is Epidermal growth factor receptor (Homo sapiens) (UniProt P00533). Put plainly: EGFR binders on small-molecule microarrays, primary screen, biochemical, small-molecule microarray, 635 nm fluorescence (AID 1104).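 Note: score merges 667 nm emission intensity with spot signal to noise over triplicate slides.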 As to conditions: EGFR binding, higher = more signal.
Experiment [18] has as its target Follistatin-related protein 3 (Homo sapiens) (UniProt O95633). Put plainly: FSTL3 binders on small-molecule microarrays, primary screen, biochemical, small-molecule microarray, 635 nm fluorescence (AID 1105).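 Note: score merges emission near 667 nm and signal to noise per printed spot across three slides.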 The following applies: FSTL3 binding, higher = more signal.
For experiment [19], the target named is Dickkopf-related protein 1 (Homo sapiens) (UniProt O94907). Put plainly: DKK1 binders on small-molecule microarrays, primary screen, biochemical, small-molecule microarray, 635 nm fluorescence scan (AID 1106).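 Note: score merges emission near 667 nm with signal to noise over three replicate slides.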 As to conditions: DKK1 binding, higher = more signal.
The test system of experiment [20] is Inhibin beta A chain (activin A). Put plainly: INHBA (activin A) binders on microarrays, primary screen, biochemical, small-molecule microarray, 635 nm fluorescence scan (AID 1107).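 Note: mouse activin A protein probed at 4.33 µg/mL on printed slides; score merges bound-protein fluorescence near 667 nm with spot signal-to-noise.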 The following applies: small-molecule microarray binding, higher = more signal.

The values that follow come from PubChem BioAssay.

Each structure is given as a SMILES string. The source made the active and inactive calls.

Torsin-1A-interacting protein 2 (Homo sapiens), sequence (Q8NFQ8 whole entry, looked up): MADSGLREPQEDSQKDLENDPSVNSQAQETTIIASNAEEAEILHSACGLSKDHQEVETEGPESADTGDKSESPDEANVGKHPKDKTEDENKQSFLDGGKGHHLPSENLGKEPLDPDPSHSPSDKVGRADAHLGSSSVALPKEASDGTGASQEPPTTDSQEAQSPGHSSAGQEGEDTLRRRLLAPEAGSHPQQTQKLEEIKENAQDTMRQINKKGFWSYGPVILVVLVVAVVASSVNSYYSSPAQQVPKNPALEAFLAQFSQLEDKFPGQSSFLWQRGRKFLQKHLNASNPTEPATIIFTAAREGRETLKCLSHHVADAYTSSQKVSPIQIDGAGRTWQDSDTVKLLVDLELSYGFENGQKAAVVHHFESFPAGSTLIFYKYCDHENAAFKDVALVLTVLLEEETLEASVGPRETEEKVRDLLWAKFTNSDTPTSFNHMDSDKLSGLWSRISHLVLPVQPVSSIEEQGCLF
Follistatin-related protein 3 (Homo sapiens), sequence (O95633 whole entry, looked up): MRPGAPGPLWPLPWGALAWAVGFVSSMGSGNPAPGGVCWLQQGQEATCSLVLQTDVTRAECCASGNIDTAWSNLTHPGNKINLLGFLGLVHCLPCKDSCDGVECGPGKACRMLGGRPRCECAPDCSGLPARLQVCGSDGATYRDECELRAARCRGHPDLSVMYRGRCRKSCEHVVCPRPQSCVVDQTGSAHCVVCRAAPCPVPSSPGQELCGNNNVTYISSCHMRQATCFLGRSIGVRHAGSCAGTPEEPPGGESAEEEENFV
Epidermal growth factor receptor (Homo sapiens), sequence (P00533 whole entry, looked up): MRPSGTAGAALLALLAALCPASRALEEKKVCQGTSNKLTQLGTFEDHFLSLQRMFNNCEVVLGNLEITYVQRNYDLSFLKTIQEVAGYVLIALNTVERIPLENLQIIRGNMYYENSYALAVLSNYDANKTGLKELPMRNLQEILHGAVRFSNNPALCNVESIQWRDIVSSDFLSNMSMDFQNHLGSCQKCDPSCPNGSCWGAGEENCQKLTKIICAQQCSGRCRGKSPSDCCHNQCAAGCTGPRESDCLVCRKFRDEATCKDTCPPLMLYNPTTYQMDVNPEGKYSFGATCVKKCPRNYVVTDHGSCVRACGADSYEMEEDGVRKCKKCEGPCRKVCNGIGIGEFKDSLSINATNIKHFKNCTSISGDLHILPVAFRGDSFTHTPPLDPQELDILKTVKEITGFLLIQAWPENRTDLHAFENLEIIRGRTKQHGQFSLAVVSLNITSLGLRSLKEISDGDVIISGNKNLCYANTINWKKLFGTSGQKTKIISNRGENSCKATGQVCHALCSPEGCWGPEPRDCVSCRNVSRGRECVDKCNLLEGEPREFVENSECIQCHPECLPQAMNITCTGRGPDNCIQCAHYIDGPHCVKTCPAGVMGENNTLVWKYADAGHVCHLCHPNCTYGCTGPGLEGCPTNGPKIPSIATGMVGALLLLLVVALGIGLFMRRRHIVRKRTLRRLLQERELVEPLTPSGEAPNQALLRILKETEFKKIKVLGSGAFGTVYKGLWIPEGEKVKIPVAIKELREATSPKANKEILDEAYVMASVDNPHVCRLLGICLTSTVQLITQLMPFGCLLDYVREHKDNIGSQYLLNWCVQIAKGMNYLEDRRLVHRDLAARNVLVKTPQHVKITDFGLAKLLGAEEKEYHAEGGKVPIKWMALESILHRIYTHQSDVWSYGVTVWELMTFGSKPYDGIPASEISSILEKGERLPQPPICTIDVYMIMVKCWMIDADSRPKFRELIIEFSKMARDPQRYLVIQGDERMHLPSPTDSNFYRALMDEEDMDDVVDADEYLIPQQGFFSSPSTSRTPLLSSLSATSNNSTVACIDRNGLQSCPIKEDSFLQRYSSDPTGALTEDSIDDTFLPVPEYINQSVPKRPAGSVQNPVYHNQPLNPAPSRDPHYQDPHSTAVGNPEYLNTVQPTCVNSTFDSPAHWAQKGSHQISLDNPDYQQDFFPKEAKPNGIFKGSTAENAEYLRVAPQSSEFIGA
Neurogenic locus notch homolog protein 3 (Homo sapiens), sequence (Q9UM47 whole entry, looked up): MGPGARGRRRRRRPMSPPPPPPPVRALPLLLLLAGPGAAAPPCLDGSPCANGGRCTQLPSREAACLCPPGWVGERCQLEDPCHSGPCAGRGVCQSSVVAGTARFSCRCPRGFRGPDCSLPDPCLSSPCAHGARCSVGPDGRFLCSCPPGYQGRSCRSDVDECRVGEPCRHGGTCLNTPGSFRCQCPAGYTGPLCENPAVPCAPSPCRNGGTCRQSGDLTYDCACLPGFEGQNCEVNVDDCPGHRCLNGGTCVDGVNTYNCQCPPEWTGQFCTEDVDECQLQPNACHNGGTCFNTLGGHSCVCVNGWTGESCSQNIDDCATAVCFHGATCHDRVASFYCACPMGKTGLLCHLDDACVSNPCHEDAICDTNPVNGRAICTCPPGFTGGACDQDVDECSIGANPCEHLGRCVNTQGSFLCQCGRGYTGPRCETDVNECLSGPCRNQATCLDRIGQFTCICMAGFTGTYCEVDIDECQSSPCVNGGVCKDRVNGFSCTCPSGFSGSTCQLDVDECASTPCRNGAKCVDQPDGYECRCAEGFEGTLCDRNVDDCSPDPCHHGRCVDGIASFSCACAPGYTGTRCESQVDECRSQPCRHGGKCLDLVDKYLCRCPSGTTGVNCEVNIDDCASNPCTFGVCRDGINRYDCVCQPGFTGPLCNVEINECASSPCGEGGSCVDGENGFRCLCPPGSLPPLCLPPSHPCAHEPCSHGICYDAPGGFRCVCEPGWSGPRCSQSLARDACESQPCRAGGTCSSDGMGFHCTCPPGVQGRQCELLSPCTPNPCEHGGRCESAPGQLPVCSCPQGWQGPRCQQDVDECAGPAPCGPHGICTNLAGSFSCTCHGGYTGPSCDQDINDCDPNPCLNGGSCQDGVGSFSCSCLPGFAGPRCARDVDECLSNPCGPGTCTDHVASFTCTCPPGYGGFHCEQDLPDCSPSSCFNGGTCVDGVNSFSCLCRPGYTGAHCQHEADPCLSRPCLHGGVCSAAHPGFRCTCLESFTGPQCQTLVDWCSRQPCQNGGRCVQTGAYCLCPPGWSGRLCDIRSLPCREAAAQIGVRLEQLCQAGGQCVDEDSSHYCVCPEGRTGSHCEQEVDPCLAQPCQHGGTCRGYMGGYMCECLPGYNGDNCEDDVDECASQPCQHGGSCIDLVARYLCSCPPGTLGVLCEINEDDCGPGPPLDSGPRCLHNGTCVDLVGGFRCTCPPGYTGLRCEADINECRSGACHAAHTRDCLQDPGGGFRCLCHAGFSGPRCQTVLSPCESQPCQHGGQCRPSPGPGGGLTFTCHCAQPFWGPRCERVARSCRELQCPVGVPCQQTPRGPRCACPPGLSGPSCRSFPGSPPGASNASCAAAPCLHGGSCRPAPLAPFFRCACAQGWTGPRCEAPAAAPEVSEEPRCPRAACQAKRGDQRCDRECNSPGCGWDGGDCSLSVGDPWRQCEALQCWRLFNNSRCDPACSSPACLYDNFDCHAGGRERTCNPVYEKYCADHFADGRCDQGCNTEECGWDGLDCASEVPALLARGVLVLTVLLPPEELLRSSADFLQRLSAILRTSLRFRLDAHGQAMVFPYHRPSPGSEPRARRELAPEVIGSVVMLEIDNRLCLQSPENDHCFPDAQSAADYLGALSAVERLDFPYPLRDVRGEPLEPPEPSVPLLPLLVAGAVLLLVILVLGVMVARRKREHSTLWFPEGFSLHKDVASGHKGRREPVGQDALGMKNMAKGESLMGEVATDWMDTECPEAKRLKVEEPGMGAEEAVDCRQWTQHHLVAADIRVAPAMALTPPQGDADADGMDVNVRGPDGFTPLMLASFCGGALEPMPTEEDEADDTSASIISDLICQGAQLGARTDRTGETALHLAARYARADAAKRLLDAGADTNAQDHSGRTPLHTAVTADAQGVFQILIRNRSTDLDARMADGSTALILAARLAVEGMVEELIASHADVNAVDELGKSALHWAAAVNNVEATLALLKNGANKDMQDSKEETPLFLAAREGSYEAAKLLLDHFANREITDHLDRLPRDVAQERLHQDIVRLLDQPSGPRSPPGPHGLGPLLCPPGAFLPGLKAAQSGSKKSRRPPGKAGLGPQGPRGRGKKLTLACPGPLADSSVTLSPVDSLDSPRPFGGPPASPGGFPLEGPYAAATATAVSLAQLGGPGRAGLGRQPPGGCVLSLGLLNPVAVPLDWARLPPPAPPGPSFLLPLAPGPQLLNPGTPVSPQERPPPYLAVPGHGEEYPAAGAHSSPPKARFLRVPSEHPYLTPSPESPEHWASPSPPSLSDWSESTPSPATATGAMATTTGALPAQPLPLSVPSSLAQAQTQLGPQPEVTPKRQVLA
Fibroblast growth factor 10 (Homo sapiens), sequence (O15520 whole entry, looked up): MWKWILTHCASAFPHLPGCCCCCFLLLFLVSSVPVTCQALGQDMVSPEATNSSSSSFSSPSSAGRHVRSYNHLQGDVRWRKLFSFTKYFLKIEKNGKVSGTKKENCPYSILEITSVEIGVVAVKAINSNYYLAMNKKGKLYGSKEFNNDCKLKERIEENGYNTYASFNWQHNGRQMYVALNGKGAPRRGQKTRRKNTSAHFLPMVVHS
Dickkopf-related protein 1 (Homo sapiens), sequence (O94907 whole entry, looked up): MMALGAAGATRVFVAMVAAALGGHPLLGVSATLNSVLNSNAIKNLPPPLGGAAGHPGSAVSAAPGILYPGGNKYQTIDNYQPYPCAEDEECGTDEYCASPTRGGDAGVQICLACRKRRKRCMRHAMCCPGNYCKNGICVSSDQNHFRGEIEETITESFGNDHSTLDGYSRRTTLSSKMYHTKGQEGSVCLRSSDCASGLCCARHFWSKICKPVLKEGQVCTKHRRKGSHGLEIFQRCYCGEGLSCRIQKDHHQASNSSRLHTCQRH

`C=CCOC(=O)[C@H]1[C@@H]2C(=O)O[C@@H](c3ccccc3)[C@@H](c3ccccc3)N2[C@@H](c2ccc(OCCOC(=O)[C@@H]3C[C@@H]4C(=O)N[C@@H](CCCCNC(C)=O)C(=O)N4[C@@H]3c3ccc(O)cc3)cc2)[C@]12C(=O)Nc1ccc(I)cc12`: the composite z-score stood at 1.52 in experiment [1]; 1.88 in experiment [5]; 0.0594 in experiment [7]; 1.19 in experiment [8]; 0.981 in experiment [9]; 0.117 in [10]. Besides, the composite z-score in experiment [11] is 0.95; in experiment [12] it was 0.0153; in experiment [13], 0.127; in experiment [15], 1.33; in experiment [16] it was 1.27; in experiment [17] it was 1.08. Moreover, the composite z-score in experiment [18] came to 1.3; in experiment [19], 0.789; in experiment [20] it was 0.732. The z-score in [2] is 1.29 (inactive); in experiment [3], 0.145 (inactive); in experiment [4] it was 4.21 (inactive); in [6], -0.289 (inactive); in experiment [14], -0.151 (inactive).

With `CC(C)N1C(=O)c2ccccc2[C@@H](C(=O)NC2CC2)[C@@H]1c1ccc(CO)cc1`, the composite z-score in experiment [1] was 0.672; in experiment [5], 0.968; in [7], -0.117; in experiment [8], 0.521; in [9] it was -0.201; in experiment [10], -0.156. For the same compound, the composite z-score is 0.869 in experiment [11]; -0.18 in [12]; -0.194 in experiment [13]; -0.114 in experiment [15]; 0.621 in experiment [16]; -0.0202 in experiment [17]. Also, the composite z-score in experiment [18] worked out at 0.552; in [19], 0.37; in experiment [20], 1.13. In addition, the z-score is -0.904 (inactive) in [2]; -0.826 (inactive) in experiment [3]; -0.39 (inactive) in experiment [4]; 0.141 (inactive) in [6]; 0.381 (inactive) in experiment [14].

Turning to `COC(=O)Cn1c(C(=O)N(C)C)cc2c1C[C@H]1CN(C(=O)c3ccccc3)[C@@](Cc3ccc(F)cc3)(C(=O)OC)[C@@H]21`, the composite z-score in experiment [1] is -0.397; in experiment [5], 2.81; in [7], 0.639; in [8], -0.327; in [9] it was 0.104; in experiment [10], 0.561. Moreover, the composite z-score was 0.441 in experiment [11]; 0.903 in experiment [12]; 0.823 in experiment [13]; 1.33 in experiment [15]; -0.367 in experiment [16]; 0.404 in experiment [17]. Also, the composite z-score in experiment [18] is 0.139; in [19] it was -0.0283; in [20] it was 0.65. Besides, the z-score is 1.28 (inactive) in experiment [2]; 1.42 (inactive) in experiment [3]; 1.61 (inactive) in experiment [4]; -0.581 (inactive) in experiment [6]; -0.233 (inactive) in experiment [14].

Consider `COC(=O)[C@@]1(Cc2ccccc2)[C@H]2c3cc(C(=O)N(C)C)n(Cc4c(CO)[nH]cc(C)c4=O)c3C[C@H]2CN1C(=O)c1ccccc1`, for which the composite z-score in [1] is 0.0795; in [5] it was 3.13; in experiment [7] it was 0.163; in experiment [8], -0.38; in experiment [9] it was 0.447; in experiment [10], 0.0288. For the same compound, the composite z-score in experiment [11] is 0.42; in experiment [12], 0.183; in experiment [13], 0.528; in experiment [15], 0.422; in [16] it was -0.0088; in experiment [17] it was -0.0555. For the same compound, the composite z-score in experiment [18] is -0.237; in experiment [19], -0.296; in experiment [20], 1.1. Also, the z-score is 0.469 (inactive) in experiment [2]; 1.51 (inactive) in experiment [3]; 0.0018 (inactive) in experiment [4]; -0.633 (inactive) in experiment [6]; 1.06 (inactive) in experiment [14].

Take `O=C1NC(=O)C2C1C=CC(C(O)CCc1ccccc1)N2Nc1ccc(Cl)cc1Cl` (stereo not given): the composite z-score is 0.23 in experiment [1]; 2.73 in experiment [5]; 0.379 in experiment [7]; -0.839 in [8]; -0.0822 in experiment [9]; 0.0122 in experiment [10]. Also, the composite z-score was 0.187 in experiment [11]; 1.39 in experiment [12]; 1.29 in experiment [13]; 0.265 in experiment [15]; 0.107 in [16]; -0.973 in [17]. The composite z-score in experiment [18] is 0.195; in experiment [19], -0.743; in experiment [20] it was 1.28. The z-score is -0.455 (inactive) in experiment [2]; -2.05 (inactive) in experiment [3]; 0.0242 (inactive) in [4]; -0.748 (inactive) in [6]; 1.5 (inactive) in experiment [14].

For `C=CCC(OC(C)=O)[C@@H]1[C@@H](N(Cc2cc3ccccc3o2)C(=O)c2ccc(-c3ccccc3)cc2)c2cc(OCCCO)ccc2N1C(=O)c1ccc2ccccc2c1` (stereo not given in full), the composite z-score is 0.0279 in experiment [1]; 1.1 in experiment [5]; -0.0485 in experiment [7]; 0.228 in [8]; 0.391 in experiment [9]; -0.0981 in experiment [10]. The composite z-score is 0.187 in experiment [11]; -0.106 in experiment [12]; 0.285 in [13]; 0.132 in [15]; 0.289 in experiment [16]; -0.0546 in experiment [17]. The figures for the composite z-score in experiment [18], in experiment [19] and in experiment [20] were 0.674, 0.227 and 1.02, respectively. Further, the z-score in experiment [2] is 0.271 (inactive); in [3] it was 0.314 (inactive); in [4], 1.03 (inactive); in [6], -0.704 (inactive); in experiment [14], 0.416 (inactive).

As to `COc1ccc(CCN2C(=O)[C@@]3(Cc4ccccc42)c2ccccc2C(=O)N(Cc2ccccc2OC)[C@H]3c2ccc(CO)cc2)cc1`, the composite z-score in experiment [1] is 0.177; in [5] it was 1.66; in [7], 0.0877; in experiment [8], -1.36; in [9] it was -0.642; in [10], -0.204. Besides, the composite z-score was 0.9 in experiment [11]; 0.533 in experiment [12]; 0.406 in experiment [13]; -0.783 in experiment [15]; -0.49 in experiment [16]; -0.951 in [17]. In addition, the composite z-score in [18] is -1.14; in experiment [19] it was -1.33; in experiment [20] it was 0.359. The z-score in experiment [2] is -0.585 (inactive); in [3] it was -1.23 (inactive); in experiment [4], -1.42 (inactive); in [6] it was 0.237 (inactive); in experiment [14], -0.942 (inactive).

Turning to `O=C1O[C@H](c2ccccc2)[C@H](c2ccccc2)N2[C@H]1[C@@H](C(=O)Nc1nc3ccccc3s1)[C@]1(C(=O)Nc3ccc(C#CC4(O)CCCCCC4)cc31)[C@H]2c1ccccc1OCCO`, the composite z-score in experiment [1] is 1.54; in [5], 3.08; in experiment [7], -0.118; in experiment [8] it was 0.971; in experiment [9] it was 1.06; in experiment [10], -0.0564. The composite z-score is 1.55 in [11]; -0.074 in [12]; -0.353 in [13]; 1.35 in experiment [15]; 1.33 in experiment [16]; 0.49 in experiment [17]. In addition, the composite z-score in [18] is 1.32; in experiment [19], 0.452; in experiment [20] it was -0.0311. Moreover, the z-score in experiment [2] was 1.87 (inactive); in [3], 1.91 (inactive); in [4] it was 3.32 (inactive); in [6], 0.149 (inactive); in experiment [14], -0.215 (inactive).
